High-throughput results (PubChem)
Many of the other results were omitted from the sample, so hits are more common in it than they were.
Pf Dd2 inh: Plasmodium falciparum Dd2 growth inhibition. 120,000 compounds, 4.3% hits. P. falciparum Dd2 growth, SYBR Green, 72 h. AID 1347417. Potency, µM (top dose mostly 28.9 µM), hits mostly inhibitors; active = well fitted inhibition curve with a large enough effect; also: nearly all actives have a fitted effect of over 65% in size
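Readout: SYBR Green fluorescence, 485 nm excitation, 535 nm emission, after ~16 h lysis at 37C. Before that, Dd2-infected red cells (2.5% hematocrit) grew 72 h with compound, 29 uM top final concentration.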
A number is an active result; 0 = inactive; ! = not active in a repeat; [ ] = dose if it differs, or a comment.

SMILES | Pf Dd2 inh
Cc1ccncc1C(=O)N1CCC2(CC1)c1[nH]c3ccccc3c1CCN2C | 0
Cc1cccc(Cn2cccc(C(=O)Nc3ccc(F)cc3F)c2=O)c1 | 0
N#Cc1cc(CN2CCCC(C(=O)Nc3cccc(-c4ccc(F)cc4)c3)C2)c[nH]1 (stereo unspecified) | 10µM
Cc1ccc(NC(=O)Nc2ccc(C)n(CC(=O)NCC(C)C)c2=O)cc1 | 0
COc1ccc(-c2nnc(SCC(=O)N3CCC(C)CC3)o2)cc1 | 0
CC1CCC2(CC1)NC(=O)N(CC(=O)Nc1ccc3c(c1)OCO3)C2=O (stereo unspecified) | 0
Cc1ccccc1NC(=O)N1CCC2(CCCN(C3CCOCC3)C2=O)C1 (stereo unspecified) | 0
Cn1cc(-c2ccc(O)c(F)c2)c2nc(CN3CCOCC3)cn2c1=O | 0
COc1ccc(OC)c(CN2CCC3(CC2)OC(=O)N(Cc2ccccc2C#N)C3(C)c2ccccc2)c1 (stereo unspecified) | 0
Cc1ccc(Cc2nc3ccccc3nc2SCC(=O)N2CCc3ccccc32)cc1 | 0
CC(C)NC(=O)Nc1ccc2c(c1)N(C)C(=O)c1ccccc1S2 | 0
COc1ccc(-c2nc(C(C)C)nc3c2CCN(C(=O)Nc2ccc(Cl)cc2)CC3)cc1 | 0
COc1cccn(CC(=O)N2CCN(C)C3(CCNCC3)C2)c1=O | 0
CN1CC(=O)N(C2CCNCC2)Cc2c1ncnc2N1CCCC1CO (stereo unspecified) | 0
COc1ccc(-c2nn(C)c3sc(C(=O)Nc4cccc(F)c4)cc23)cc1OC | 2.51µM
O=C(N1CCCCC1)N1CCn2c(nnc2-c2cncc(Br)c2)C1 | 0
COCCn1c(C)nnc1-c1cc(-c2cccc(OC)c2)ccn1 | 0
COc1ccccc1N1CCCc2ncc(C(=O)N3CCN(C(C)=O)CC3)cc21 | 0
COc1cccc(CNC(=O)c2ccc3c(c2)c(C)c(C)n3Cc2ccccc2)c1OC | 0
CCN(c1ccc(OC)cc1)S(=O)(=O)c1ccc2[nH]c(=O)ccc2c1 | 0
COc1cc(Br)c(/C=C(\C#N)c2nc3ccccc3[nH]2)cc1OC | 0
Cc1ccccc1-c1nc(-c2c(C)noc2C)cc2cc(CN(C)C)oc12 | 0
CN1CCCCC12Cc1ccccc1CN(C(=O)CCCC(=O)O)C2 (stereo unspecified) | 0
N#Cc1ccc(C(=O)N2Cc3[nH]cnc3C[C@H]2c2nc(-c3ccc4c(c3)OCO4)no2)cc1 | 10µM
CCn1nccc1C(=O)NCCC1CCN(C(=O)Nc2ccc(F)cc2)CC1 | 0
SMILES | Pf Dd2 inh
CCOc1ccc(-n2c(-c3ccc(OC)cc3)cc3c2CC(C)(C)CC3=O)cc1 | 0
COCCCNC(=O)C1Cn2cccc2C(=O)N1Cc1ccccc1 (stereo unspecified) | 0
Cc1cc2nc3n(c(=O)c2n1CC(=O)Nc1ccc(F)c(F)c1)CCCCC3 | 0
CC(=O)c1cccc(NC(=O)Nc2cc3c(cc2N2CCCC2)n(C)c(=O)n3C)c1 | 0
CCOc1ccc(C(=O)c2cn(CC(=O)Nc3ccc(OC)cc3)c3cc4c(cc3c2=O)OCCO4)cc1 | 0
CCOc1ccc(NC(=O)c2oc3ccccc3c2NC(=O)c2cc3ccccc3o2)cc1 | 0
CCN(Cc1ccccc1)Cc1c(O)ccc2oc(C)c(C(=O)Nc3ccccc3C)c12 | 1.12µM
CCCNC(=O)N1CCC(N2CC(OCC3CC3)C23CCCCC3)CC1 (stereo unspecified) | 8.9µM
CC(C)(CN1CCOCC1)NC(=O)c1csc2nc(-c3ccc(F)cc3)cn12 | 0
CCN(C(=O)c1sc2nc3n(c(=O)c2c1C)CCCCC3)c1ccc(OC)cc1 | 0
CC(=O)NCC(=O)N1CCCC(C(=O)Nc2cccc(-c3ccc(F)cc3)c2)C1 (stereo unspecified) | 0
COc1ccc(CCC(=O)NCc2nc3cccnc3n2Cc2cccc(OC)c2)cc1 | 0
O=C(Nc1ccc(-c2cc(C(F)(F)F)nn2-c2ccccc2)cc1)c1cccc(F)c1 | 11µM
CN1CC[C@H]2CN(C(=O)CCCc3ccc(F)cc3)C[C@@]2(C(=O)O)C1 | 0
O=C1NC2(Cc3ccccc31)CN(Cc1c[nH]c3ccccc13)C2 | 0
COCCN1C(=O)c2ccccc2C(C(=O)Nc2nnc(COC)s2)C12CCCCC2 (stereo unspecified) | 0
Cc1ccc(OCC(=O)Nc2nnc(SCc3cc(=O)c4ccccc4[nH]3)s2)cc1C | 0
CCc1ccc(-n2c(=O)c3cccnc3n2CC(=O)Nc2cc(F)ccc2F)cc1 | 5µM
COCCN1C(=O)[C@@H]2C[C@@H](CN2Cc2ccc(C(F)(F)F)cc2)Oc2ccccc21 | 14µM
CCCn1ccc2oc(C)c(C(=O)NCc3ccccc3)c2c1=O | 0
COc1ccc(CCC(=O)N2CC[C@H](CO)[C@H](O)C2)cc1OC | 0
CC(C)CCN1CCCC2(C1)C(=NC1CCCC1)NC(=O)N2c1cc(F)cc(F)c1 (stereo unspecified) | 10µM
CCN1CCN(C(=O)c2cc3cn(C4CC4)cc3s2)CC1 | 0
CC(Cc1cnccn1)NC(=O)CC1c2ccccc2CCc2ccccc21 (stereo unspecified) | 0
COc1ccc(Cn2c(SCc3ccc(C(=O)NC4CCCC4)cc3)nc3ccncc32)cc1 | 0
SMILES | Pf Dd2 inh
CC(C)c1ccc(CC(=O)N2CCCc3ncc(C(=O)Nc4ccccc4)cc32)cc1 | 0
Fc1ccc(-c2ccc3ncc(Nc4ncccn4)n3n2)cc1 | 0
O=C1CCN(C2CCCC2)CCCC(c2nc(-c3cccnc3)no2)CCN1 (stereo unspecified) | 0.71µM
Cc1cc(C)c2oc(-c3cccc(NC(=O)COc4ccc([N+](=O)[O-])cc4)c3)nc2c1 | 0
C=CCn1c(-c2ccc(F)cc2)cn2cc(C(=O)N[C@@H](C)CO)nc2c1=O | 0
Cn1c(=O)c2c(SCC(=O)N3CCc4ccccc43)nc(-c3cccc(F)c3)nc2n(C)c1=O | 0
COC(=O)Cc1c(C)c2ccc3c(c2oc1=O)CN(Cc1ccc(Cl)cc1)CO3 | 7.1µM
Cc1cccc(C)c1NC(=O)Cn1c(=O)n(Cc2ccccc2)c(=O)c2c(C)c(C(=O)N(C)C)sc21 | 8.9µM
COc1ccccc1OCCNC(=O)C1Cn2cccc2C(=O)N1Cc1cccnc1 (stereo unspecified) | 5.6µM
Cc1cccc(-c2nc3c4ccccc4nc(N4CCN(c5ccc(F)cc5)CC4)n3n2)c1 | 0
COc1cccc(CCC(=O)N2CCCC(Nc3ccc(F)cc3)C2)c1 (stereo unspecified) | 0
Cc1cccc(OCc2nnc(-c3ccccc3)o2)c1 | 0
O=C(NCc1ccc(F)cc1)c1ccc2c(c1)N(Cc1ccc(F)cc1Cl)C(=O)CS2 | 0
COc1ccccc1C(=O)N1CCC(N2CC3CC(C2)[C@H]2CCCC(=O)N2C3)CC1 (stereo partly specified) | 0
O=C(Nc1sc2c(c1C(=O)Nc1ccc(Cl)cc1)CCCC2)c1cccs1 | 0
O=C1N(CCc2ccccc2)c2ccccc2C12CCN([S+](=O)([O-])c1cccs1)C2 (stereo unspecified) | 7.9µM!
COC(=O)c1ccc(Cl)cc1NC(=O)Nc1nnc(N(C)C2CCCCC2)s1 | 0
Cn1nccc1C(=O)N1CCC(Oc2nccnc2N2CCOCC2)C1 (stereo unspecified) | 0
CCOc1ccccc1CN1CCC2(CCN(C(=O)c3ccc(OC)cc3)CC2)Oc2ccccc21 | 0
O=C(c1ccncc1)N1CCC(N2C(=O)C3(CCCCC3)C2c2ccncc2)CC1 (stereo unspecified) | 0
O=C(CCC[C@@H]1[C@H]2CCCN3CCC[C@@H](CN1C(=O)C1(c4ccccc4)CC1)[C@@H]23)NCC1CC1 | 12.6µM
CCn1c(C)c(C)c2cc(C(=O)NCc3ccc(F)cc3)ccc21 | 0
O=C(Nc1ccc2c(c1)CN(Cc1ccc(Cl)cc1)C(=O)CO2)c1ccccc1 | 0
